Data taken from PubChem BioAssay.
Activity calls are given as the source filed them. How the calls were made is not given here.

Test: inhibitors of Cryptococcus chitosan production, flow cytometry, Cibacron Brilliant Red staining (AID 1347148);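 further: compound exposure lasted three days at 37 degrees C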
Conditions: Cryptococcus neoformans chitosan, active compounds read low; at 10 µM unless noted

Fold fluorescence, inactive:
O=C(O)CNC(=O)[C@H](CS)Cc1ccccc1 3.85 [at 197.4 µM], CN(C)C[C@H](O)Cn1c2ccc(Br)cc2c2cc(Br)ccc21 6.53 [at 117.3 µM], OC[C@@H]1NC[C@H](O)[C@H](O)[C@H]1O 8.15 [at 306.4 µM], CN=C(NC#N)Nc1ccc(C2=NNC(=O)C[C@@H]2C)cc1 7.2 [at 175.9 µM], CNC(=O)[C@@H]1O[C@H](n2cnc3c(NCc4cccc(I)c4)ncnc32)C(O)[C@@H]1O (stereo partly specified) 4.36 [at 98 µM], C[C@H](N)C1CCC(C(=O)Nc2ccncc2)CC1 (stereo partly specified) 2.94 [at 202.1 µM], CCCCC[C@@H](O)CC[C@H]1[C@H](CCCCCCC(=O)O)C(=O)C[C@@H]1O 5.11, COc1ccc(CCN(C)CCC[C@@](C#N)(c2cc(OC)c(OC)c(OC)c2)C(C)C)cc1OC 4.22 [at 103.2 µM], O=C(O)CCC/C=C\C[C@@H]1C(=O)C[C@H](O)[C@H]1/C=C/[C@H](O)CCc1ccccc1 4.52, C=CCNC1=C2C[C@H](C)C[C@@H](OC)[C@@H](O)[C@H](C)/C=C(\C)[C@@H](OC(N)=O)[C@H](OC)/C=C\C=C(/C)C(=O)NC(=CC1=O)C2=O 7.27 [at 85.4 µM], CC(=O)O[C@@H]1C(=O)[C@]2(C)C([C@@H](OC(=O)c3ccccc3)[C@@]3(O)C[C@@H](OC(=O)[C@@H](O)[C@H](NC(=O)c4ccccc4)c4ccccc4)C(C)=C1C3(C)C)[C@@]1(OC(C)=O)CO[C@H]1C[C@H]2O (stereo partly specified) 4.34 [at 58.6 µM]
